Source: PubChem BioAssay
KDM5B inh – Primary screen for KDM5B Histone Demethylases FDH-coupled qHTS; Lysine-specific demethylase 5B (Homo sapiens), Q9UGL1; KDM5B demethylase, FDH-coupled NADH fluorescence (FDH is formaldehyde dehydrogenase); Potency, µM (series often up to 57.7 µM), most hits filed as inhibitors; actives 2.6% (n = 220,000); AID 1347165, 2019; active = well fitted inhibition curve with a large enough effect; also: 0% is about no effect; nearly all actives have a fitted effect of over 70% in size
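Here, H3K4me3 peptide (12.5 µM in substrate mix) is demethylated by KDM5BΔAP, 200 nM final, after 10 min compound exposure. Formaldehyde product is coupled through FDH (0.25 U/mL in mix) to NADH fluorescence; 30-min ΔRFU feeds dose-response curves.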
* hit, by the source's call; i = inactive. This is one part of a sample in which hits are shown more often than they occur. Potency is read from the fitted curve at half-maximal effect.

SMILES	KDM5B inh
COc1ccccc1-c1cn2c(n1)CO[C@@H](CNC(=O)NCc1ccccc1)C2	i
CCC(COC)NC(=O)c1c(C)noc1-c1cc(OC)c(OC)c(OC)c1 (centres undefined)	28.2µM*
COc1ccccc1-c1[nH]nc2ncc(-c3ccccc3O)nc12	i
CC(=O)Nc1ccc(C(=O)CSc2ccc(Cl)cc2)cc1	i
CN(C)CC(=O)N1CCC2(C1)CN(C)c1ccc(C(=O)NCc3cccs3)cc12 (centres undefined)	39.8µM*
CC(C)c1ccc(NC(=O)c2nc3ccccc3nc2N2CCOCC2)cc1	i
O=C(OCc1cccc(Br)c1)c1ccc(O)cc1	i
O=C(Cc1cccs1)NCCc1ccc(Cl)cc1	i
CC(C)c1noc(-c2cn(C3CCN(C(=O)c4cc(Cl)ccc4F)C3)nn2)n1 (centres undefined)	i
COC(=O)CNC(=O)c1nc(C(C)(C)C)c2cnccn12	112µM*
O=C(NC1CCCC1)c1ccc2c(c1)N(Cc1ccccc1)C(=O)c1ccccc1S2	i
O=C(O)c1cccc(COc2ccc(Cl)cc2Cl)c1	i
CCCc1nc(C(=O)NC(c2ccc(OC)nc2)C2CC(O)C2)cs1 (centres undefined)	i
CCCOc1nccnc1NC1CCN(S(=O)(=O)CC)CC1	28.2µM*
CNC(=O)c1cc(-c2ccnc(NC(C)=O)c2)cc2c1OCCN2Cc1cccnc1	39.8µM*
Cc1ccc(S(=O)(=O)Nc2c(NCC3CCCCC3)c3ccccc3oc2=O)cc1	i
CN1[C@@H](CCC(=O)N2CCC(O)CC2)CNC(=O)[C@@H]2[C@H]1CCN2Cc1ccc(O)cc1	i
O=C(NC1CCN(Cc2ccc(F)cc2)CC1)c1cccs1	i
Cn1nccc1C(=O)Nc1sc2c(c1C#N)CCCCC2	i
CCN(CC)C(=O)C1=C(C)NC(=O)NC1c1ccc(C(=O)OC)cc1 (centres undefined)	i
O=C(C[C@@H]1CCNC[C@@H]1Cc1cc(-c2ccccc2)on1)NCc1ccc(F)cc1	i
O=C(NCc1ccc(Cl)nc1)c1ccc2cncn2c1	35.5µM*
CCN1C(=O)Cc2cc(C(=O)NCc3ccc(F)cc3Cl)ccc21	i
COc1ccc(CC(=O)N2CCC[C@H]2c2nc(-c3ccccc3Cl)no2)cc1	i
N#CC1(C(=O)Nc2cccc(I)c2)CCCC1	i
SMILES	KDM5B inh
O=C(O)CN1CCN(Cc2ccc(OCCc3ccccc3)cc2)CC1=O	25.1µM*
O=C(NCC1CN(Cc2ccccc2)CCO1)C1CCCC1 (centres undefined)	i
CCCNC(=O)c1cccc(NC(=O)c2ccncc2)c1	i
Cc1ccc(C(=O)NCc2nnc3cc(-c4nc(C5CC5)no4)ccn23)cc1C	28.2µM*
COc1ccc(-n2nnnc2C2CCN(S(=O)(=O)c3ccccc3Cl)CC2)cc1	i
Cc1cccc(-n2c(SCc3cccc(C#N)c3)nnc2N2CCOCC2)c1	i
CC(C)CCNC(=O)NC(=O)CCl	i
Cc1ccc(-c2ccc(OC(=O)C3CCC(C)CC3)cc2)cc1 (centres undefined)	i
OC1CC(c2cc(N3CCC(c4nnc5ccccn45)CC3)ncn2)C1 (centres undefined)	i
O=C(NCc1cccs1)c1noc(-c2ccc(F)cc2)n1	i
CC(C)c1noc(C2CCCN(C(=O)C3(c4ccccc4)CC3)CCC(=O)NCC2)n1 (centres undefined)	i
Cc1noc(C)c1-c1cnc2[nH]cc(CC(N)=O)c2c1	31.6µM*
COCc1nc2nccc(-c3cccs3)n2n1	i
O=C1CC2(CCN(C(=O)C3CCc4ccccc43)CC2)CN1Cc1ccccc1 (centres undefined)	i
CCOc1ccc(C2=Nn3c(nnc3-c3cccc(C)c3)SC2)cc1	i
O=C(CSc1nc(-c2ccccc2F)nc2cc(=O)[nH]n12)N1CCc2ccccc21	i
O=C(Nc1cccc(F)c1)Nc1ccc2n(c1=O)C[C@H]1C[C@@H]2CN(C(=O)c2ccc(F)cc2)C1	28.2µM*
Cc1nc2cc(NC(=O)c3cc(S(=O)(=O)N(C)c4ccccc4)ccc3Cl)ccc2o1	i
O=C(NNC(=S)NCc1ccccc1)c1ccc2ccccc2c1	i
Cc1cc(-n2cccc2C=O)ccc1Br	i
C=CCN1C[C@@]2(C(=O)O)CN(c3nccc4ccccc34)C[C@H]2C1=O	20µM*
CN(C)c1ccc(N=c2cc(-c3ccccc3)cc(-c3ccccc3)s2)cc1	i
CC(=O)c1cccc(NC(=O)c2ccc3c(=O)n(-c4cccc(Cl)c4)cnc3c2)c1	i
Cc1oc2c(c1C(=O)NCCCN1CCCC1=O)CN(Cc1cccc(F)c1)CC2	i
CC1=CCC(/C=N/NC(N)=S)CC1 (centres undefined)	i
SMILES	KDM5B inh
O=C(CC1CCCC1)NCCc1noc(-c2cccnc2)n1	i
CC(=O)c1ccc(OCc2coc(-c3cccc(F)c3)n2)cc1	i
Cc1cccc(CNC(=O)NCC2CCN(Cc3ccncc3)C2)c1 (centres undefined)	14.1µM*
C#CCNC(=O)c1cc(-c2ccc(Cl)cc2Cl)c2cccn2n1	i
O=C(c1cc(-c2cnccc2Cl)c2cccn2n1)N1CCOCC1	i
O=C1OC2OCCCC2C1Nc1ccc(I)cc1 (centres undefined)	i
Cc1ccccc1-c1nc(N2CCOCC2)cc2c1CN(CC1CC1)C2=O	35.5µM*
Cc1ccc(Nc2nc(CN3CCN(S(=O)(=O)c4ccccc4F)CC3)cs2)cc1	i
CCN(CC)c1ccc2nnc(CCC(=O)N3CCC(C)CC3)n2n1	i
CC(OC(=O)c1ccc(C#N)cc1)C(=O)NC(C)C1CC2CCC1C2 (centres undefined)	i
CCN(CC)c1cc(CCC(=O)NCCCN2CCN(C)CC2)ccn1	25.1µM*
COC(=O)CNC(=O)c1nc(-c2ccsc2)c2cnccn12	39.8µM*
CCCc1nc(SC)ncc1C(=O)NCc1ccc(C)cc1	i
COc1ccc(-c2noc(CC3CCN(C(=O)Cc4cccc(C)c4)CC3)n2)cc1	i
COc1ccc(-c2ccc3ncc(Nc4cc(F)ccc4OC)n3n2)cn1	i
O=C1NCc2ccccc2CC12CCN(Cc1c(F)cccc1Cl)CC2	i
CC(Oc1cccc(F)c1)C(=O)NCCc1cccs1 (centres undefined)	i
COc1ccc(CN2C(=O)[C@@H]3C[C@@H](CN3Cc3ccc(C(=O)O)cc3)Oc3ccccc32)cc1	i
Cc1ccc2oc([C@H]3CCN(Cc4c[nH]c5ccccc45)C3)nc2c1	12.6µM*
CCC(O)c1cc2n(n1)CCN(C(=O)Cc1noc3ccccc13)C2 (centres undefined)	i
O=C(CCc1nc2ccccc2[nH]1)N1CCCOC(Cn2cccn2)C1 (centres undefined)	i
CCCCc1cc(C[C@H]2CNCC[C@H]2CC(=O)Nc2ccccc2)no1	i
CC(=O)c1ccc(S(=O)(=O)N(C)C(C)c2cc3ccccc3o2)cc1 (centres undefined)	i
CCC(C)NC(=O)Cc1csc(NC(=O)Nc2ccccc2)n1 (centres undefined)	i
Cc1ccccc1-n1nc(-c2c(C)nc3scc(CC(=O)NC(C)C)n3c2=O)cc1C	28.2µM*
CC(CO)Nc1nc2c(c(=O)n(Cc3ccccc3Cl)c(=O)n2C)n1C (centres undefined)	i
CN1CCN(CCNC(=O)CCc2ccc3c(c2)CN(S(C)(=O)=O)CCO3)CC1	i
CCN(CC(=O)NCc1cccs1)C(=O)C1CC(=O)N(c2cccc3ccccc23)C1 (centres undefined)	i
